From PubChem
PLK1 PBD inh: blocks phosphopeptide binding to human PLK1 polo-box domain; Plk1 PBD binding of FITC phosphopeptide, fluorescence polarization; P53350; AID 720504; Potency, µM, usual class: inhibitors; 360,000 compounds, 2.8% hits; further: series mostly up to about 57 µM; nearly all actives have a fitted effect of over 65% in size
ALDH1A1 inh: blocks purified human ALDH1A1 activity. P00352. Purified ALDH1A1, NADH fluorescence, propionaldehyde substrate. Potency, µM (titrated, usually from 75.3 µM), usual class: inhibitors. 220,000 compounds, 7.3% hits; active means well fitted inhibition curve with a large enough effect, not every such curve was filed as active; inconclusive means small, poorly fitted or top-dose-only effect, or another doubt; inactive means no such curve, though single readings can be large or run the other way
RORg inh: inhibitors of mouse ROR gamma transcriptional activity; 310,000 compounds, 5.4% hits; AID 2551; Drosophila S2 Gal4-RORgamma UAS-luciferase reporter, 20 h; Potency, µM (highest dose often 53.6 µM), most hits filed as inhibitors; further: nearly all actives have a fitted effect of over 60% in size
Target sequence (P51450 whole entry, looked up, the tested form may be a part): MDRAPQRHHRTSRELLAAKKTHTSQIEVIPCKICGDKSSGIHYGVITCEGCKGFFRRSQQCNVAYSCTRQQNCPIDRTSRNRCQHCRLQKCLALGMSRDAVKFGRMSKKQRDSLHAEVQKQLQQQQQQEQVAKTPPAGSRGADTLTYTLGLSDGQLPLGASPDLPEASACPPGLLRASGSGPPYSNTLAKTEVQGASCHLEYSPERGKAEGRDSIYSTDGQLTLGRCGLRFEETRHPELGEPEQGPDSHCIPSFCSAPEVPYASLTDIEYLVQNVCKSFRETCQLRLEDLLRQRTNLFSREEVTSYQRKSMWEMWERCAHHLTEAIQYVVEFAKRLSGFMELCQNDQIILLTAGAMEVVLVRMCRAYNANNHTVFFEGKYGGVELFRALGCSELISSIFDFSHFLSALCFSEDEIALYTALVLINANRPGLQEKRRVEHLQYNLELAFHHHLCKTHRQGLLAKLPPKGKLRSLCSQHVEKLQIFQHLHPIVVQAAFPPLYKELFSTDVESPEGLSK
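A Gal4/UAS one-hybrid system in insect cells: metallothionein-promoter Gal4–ROR gamma fusion plus Photinus luciferase reporter. Copper sulfate 700 uM final, 20 hr ambient incubation, luminescent detection after 10 min with reagent.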
VP16 counter: counter-screen for ROR gamma inhibitors: Gal4-VP16 reporter. AID 2546. Potency, µM (titrated, usually from 53.6 µM), actives largely listed as inhibitors. Drosophila S2 Gal4-VP16 UAS-luciferase, luminescence, 20 h. 310,000 compounds, 3.5% hits;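 further: Gal4-VP16 expression switched on by copper sulfate through the metallothionein promoter; nearly all actives have a fitted effect of over 50% in size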
Sfp inh: blocks B. subtilis Sfp PPTase activity. Biochemical Sfp PPTase activity, qHTS. AID 1490. 310,000 compounds, 3.5% hits. Potency, µM, most hits filed as inhibitors. Q9F4F7;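 further: the enzyme is Sfp with the accession as filed and its product quenches rhodamine fluorescence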
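Compounds were incubated with enzyme (final 15 nM) for 15 min at room temperature before substrate addition started the reaction. Fluorescence at 525 nm excitation, 598 nm emission was recorded immediately and after 30 minutes.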
Large screens that a line does not name were inactive. In the library only some 12% were active in any assay of this set; here they are far more common. Unless noted, the call rests on the fitted dose curve; in most records, active means well fitted curve in the direction sought with a large enough effect; inconclusive means small, poorly fitted or top-dose-only effect, or another doubt; inactive means no such curve, though single readings can be large; an effect the other way counts as inactive or inconclusive.

COC(=O)c1cc(C)[nH]c2c(C)cc3nc4ccccc4c3c12	none
O=C(COC(=O)c1ccc(O)cc1)Nc1ncc(Cl)cc1Cl	ALDH1A1 inh 28µM, RORg inh inconclusive
CCOC(=O)C1=C(C)N(C)C(=S)NC1c1cc(OC)ccc1OC (centres undefined)	RORg inh 14µM, VP16 counter inconclusive
Cc1ccc(NC(=O)N2CCOCC2)cc1NC(=O)N1CCOCC1	none (no result: ALDH1A1 inh, RORg inh, VP16 counter, Sfp inh)
CCC(=O)N1Cc2cc(C(=O)Nc3nccs3)nc(-c3cccc(-c4ccccc4OC)c3)c2[C@@H]1CCO	none (no result: ALDH1A1 inh, RORg inh, VP16 counter, Sfp inh)
CN1C(=O)C2(OCC(COc3ccc(Cl)cc3)O2)c2ccccc21 (centres undefined)	RORg inh inconclusive
O=C(Nc1ccc(NC(=S)NC(=O)c2cccs2)cc1)c1ccccc1	ALDH1A1 inh inconclusive, RORg inh 7.94µM, VP16 counter 15.8µM
COc1ccc(CN2C(=O)c3c(c(C)n(C)c3C)C2C(=O)NC2CCC(C)CC2)cc1 (centres undefined)	ALDH1A1 inh 0.79µM
Cc1ccc(NC(=S)Nc2ccc(Cl)c(Cl)c2)c(OC(F)F)c1	ALDH1A1 inh inconclusive, RORg inh inconclusive, VP16 counter inconclusive
Oc1c(Br)cc(/C=N/n2c(-c3ccccc3)n[nH]c2=S)cc1Br	PLK1 PBD inh inconclusive, RORg inh inconclusive (no result: ALDH1A1 inh)
Cc1ccc(S(=O)(=O)N2CC3C(=O)C[C@@H](c4ccccc4)N(S(=O)(=O)c4cccc(Cl)c4)C3CC2c2ccccc2)cc1 (some centres undefined)	none (no result: ALDH1A1 inh, RORg inh, VP16 counter, Sfp inh)
O=S1(=O)C=C(Oc2ccc3ccccc3c2)c2ccccc21	ALDH1A1 inh 10µM, RORg inh inconclusive, VP16 counter inconclusive
COC(=O)c1cccc(NC(=S)N2CCN(c3ccccc3F)CC2)c1	RORg inh 14µM
COCCn1c(C)cc(C2=NNC(=Nc3ccccc3)SC2)c1C	ALDH1A1 inh inconclusive, Sfp inh 22µM
COCCn1c(=O)cnc2cnc(N3CCN(C)CC3)nc21	ALDH1A1 inh inconclusive, RORg inh inconclusive (no result: PLK1 PBD inh)
Cc1ccc(Cn2cc(CN3CC(N(C)C)CS3(=O)=O)nn2)cc1 (centres undefined)	none (no result: ALDH1A1 inh, RORg inh, VP16 counter, Sfp inh)
COc1cccc2cc(-c3ccccc3)c(=O)oc12	none
COc1cc(-c2csc(CCn3nc(C)cc3C)n2)cc(OC)c1OC	PLK1 PBD inh inconclusive
CC(NC(=O)Cc1ccc(F)cc1)c1ccc(F)cc1 (centres undefined)	RORg inh inconclusive
O=C1Nc2ccccc2N(C(=O)c2ccc(-c3ccccc3)cc2)C1c1nc2ccccc2[nH]1 (centres undefined)	none (no result: ALDH1A1 inh, RORg inh, VP16 counter, Sfp inh)
CC(=O)OC[C@@H]1O[C@@H](O/N=C2/C[C@@H](O)[C@@H](O)[C@@H]3[C@@H]4C(=O)N(C(C)(C)C)C(=O)[C@H]4CC[C@H]23)[C@H](OC(C)=O)[C@H](OC(C)=O)[C@@H]1OC(C)=O	none (no result: PLK1 PBD inh)
CC(=O)Nc1cccc(Oc2nc(C)cc(C)c2C#N)c1	PLK1 PBD inh 24µM, ALDH1A1 inh inconclusive
CC1(C)CC(=O)C=C(N2CCN(C3=CC(=O)CC(C)(C)C3)CC2)C1	ALDH1A1 inh 20µM (no result: PLK1 PBD inh)
COc1ccccc1NC(=S)N(Cc1ccc(C)cc1)Cc1ccccn1	ALDH1A1 inh inconclusive, Sfp inh 45µM
Cc1ccc(NCCC(=O)c2ccc(Cl)cc2)cc1	ALDH1A1 inh 1.4µM
CCC(CC)C(=O)Oc1c(Sc2ccccc2[N+](=O)[O-])c(C)nn1C(C)(C)C	ALDH1A1 inh 2.24µM, RORg inh inconclusive
COCC(=O)N(C)C[C@@H]1Oc2cc(-c3ccc(F)cc3)ccc2S(=O)(=O)N([C@H](C)CO)C[C@H]1C	none (no result: ALDH1A1 inh, RORg inh, VP16 counter, Sfp inh)
O=C(CN1CCN(S(=O)(=O)c2ccc(Br)cc2)CC1)N/N=C/c1ccccc1C(=O)O	none (no result: ALDH1A1 inh)
O=S(=O)(/C=C/C=C/S(=O)(=O)c1ccccc1)c1ccccc1	PLK1 PBD inh 2.7µM (no result: ALDH1A1 inh, RORg inh, VP16 counter, Sfp inh)
COc1cc(CNn2cn[nH]c2=S)cc(Br)c1OCc1ccccc1F	RORg inh 3.16µM
Cc1ccc(C)c(-c2nc3cc(N)ccc3o2)c1	ALDH1A1 inh inconclusive
COCCn1c(C)cc(C2=NNC(=Nc3ccc(OC)cc3)SC2)c1C	PLK1 PBD inh inconclusive, ALDH1A1 inh 10µM, Sfp inh 50µM
C=C1C[C@H](O[C@@H]2O[C@H](CO)[C@@H](O)[C@H](O)[C@H]2O)[C@@H]2[C@H](OC(=O)[C@H]2C)[C@H]2[C@H](C)[C@H](O)C[C@@H]12	none (no result: ALDH1A1 inh, RORg inh, VP16 counter, Sfp inh)
CSc1nnc2c3cc(C)ccc3n(Cc3ccccc3)c2n1	ALDH1A1 inh 14µM, Sfp inh 56µM
COc1ccc(CNc2ccc(S(N)(=O)=O)cc2)c(OC)c1OC	RORg inh inconclusive, VP16 counter 20µM
CCCCN1C2=C(C(=O)CC(C)(C)C2)C(c2ccccc2)C2=C1c1ccccc1C2=O (centres undefined)	ALDH1A1 inh inconclusive, Sfp inh 56µM
Cc1cccc(-n2c(-c3ccccc3)c[nH]c2=S)c1C	RORg inh 2.2µM, VP16 counter 7.1µM, Sfp inh inconclusive (no result: ALDH1A1 inh)
